Records with an inconclusive call do not appear. Activity calls are given as the source filed them. The calls were made as follows: active = hit-call score of the fitted dose curve at least 0.9, where 1 is the maximum; inconclusive = response in the unintended direction; inactive = score below 0.9.

As a reminder, the AC50 is the concentration giving half of the maximal activity seen.

The assay in a line: Tanguay_ZF_120hpf_CIRC_legacy: (Legacy) Oregon State University Tanguay Lab 120 Hour Post-fertilization zebrafish Assay for Circulatory Malformation (AID 2283651). Here is the method: Tanguay_ZF_120hpf_legacy is a whole embryo, multiplexed endpoint assay using zebrafish larvae exposed for 120 hours post fertilization on a 96-well plate.Tanguay_ZF_120hpf_CIRC_legacy is one of one assay component(s) measured or calculated from the Tanguay_ZF_120hpf_legacy assay. It is designed to make measurements of zebrafish development as detected with brightfield microscopy of developing zebrafish embryos.Data from the assay component Tanguay_ZF_120hpf_CIRC_legacy was analyzed into 1 assay endpoints. This assay endpoint, Tanguay_ZF_120hpf_CIRC_legacy, was analyzed in the positive analysis fitting direction relative to DMSO as the negative control and baseline of activity. Using a type of morphology reporter, gain-of-signal activity can be used to understand changes in developmentals as they relate to the whole embryo. To generalize the intended target to other relatable targets, this assay endpoint is annotated to the zebrafish development intended target family, where the subfamily is angiogenesis.
Zebrafish husbandry: Tropical 5D wild-type adult zebrafish were housed in at an approximate density of 1000 per 100 gallon tank at the Sinnhuber Aquatic Research Laboratory, Oregon State University, Corvallis, OR. Each tank was kept at standard laboratory conditions of 28C on a 14-h light/10-h dark photoperiod in fish water consisting of reverse osmosis water supplemented with a commercially available salt (Instant Ocean). Spawning funnels were placed into the tanks the night prior, and embryos were collected and staged. To increase bioavailability, the chorion was enzymatically removed using pronase (63.6mg/ml, >/= 3.5U/mg, Sigma-Aldrich: P5147) at 4 hours post fertilization (hpf) using a custom automated dechorionator.Chemical exposures: Six hpf dechorionated embryos were placed 1 embryo per well in a 96-well plate prefilled with 90 ul of EM using automated embryo placement systems (AEPS). Ten microliters of each row of dilution plate 2 was added to 2 exposure plates. The final DMSO concentration used was 0.64% (vol/vol). Thirty-two embryos were also exposed to 5uM trimethyltin chloride (positive control). Plates were sealed to prevent evaporation and foil covered to reduce light exposure and kept in a 28C incubator. Embryos were statically exposed until 120 hpf. At 24 hpf, embryos were assessed for photomotor response using a custom photomotor response analysis tool (PRAT) and for developmental toxicity endpoints (MO24: mortality at 24 hpf, DP: developmental progression, SM: spontaneous movement, and NC: notochord distortion). At 120 hpf, locomotor activity was measured using Viewpoint Zebralab and assessed for 18 endpoints. Zebrafish acquisition and analysis program (ZAAP), a custom program designed to inventory, acquire, and manage zebrafish data, was used to collect developmental endpoints as either present or absent (i.e., binary responses were recorded). If mortality occurred for an embryo (at either 24 or 120 hpf), the non-mortality endpoints were not measured.
In the case of `Cc1ccc(S(=O)(=O)NC(=O)NN2CCCCCC2)cc1`, the compound was called inactive.
Regarding `CC(C)c1nnc2ccc(-c3ocnc3-c3cc(F)ccc3F)cn12`, the compound was classed as inactive.
`O=C(O)c1cccc(C[C@@H]2COc3ccc(OCc4nc5cc(F)ccc5s4)cc3[C@@H]2O)c1`: the outcome was inactive.
The same measure, in the same setting: under `O=C(O)c1ccc2c(c1)nc(C(=O)NC1CCN(C3CC3)CC1)n2Cc1cc(-c2ccc(Cl)s2)on1` stands “inactive”; under `CCCCCCCC/C=C\CCCCCCCC(=O)OC[C@@H](O)[C@H]1OC[C@H](O)[C@H]1O`, “inactive”.
As to `CCN(CC)C(=S)SSC(=S)N(CC)CC`, the AC50 is 5.12 µM (active).
In the case of `CCCCCCOC(=O)CC(CC(=O)OCCCCCC)(OC(=O)CCC)C(=O)OCCCCCC`, the result was inactive.
As to `OCc1ccccc1`, the call was inactive.
Take `CCCCCCCC1CCC(=O)O1` (stereo not given): the result was inactive.
As to `O=c1[nH]cnc2c1ncn2[C@H]1CC[C@@H](CO)O1`, the result was inactive.
Still for that read-out and setting: under `CC(C)C(=O)Nc1ccc([N+](=O)[O-])c(C(F)(F)F)c1` stands “inactive”; under `CCn1nc(C)c2c1C(=O)NCC(c1ccc(O)cc1)=N2`, “inactive”.
Same read-out and setting: under `OC(CCl)CCl` stands “inactive”; under `CCc1ccc(O)c(C(C)(C)C)c1`, “inactive”.
Still for that read-out and setting: under `COCc1nnc(-c2ccc[n+]([O-])c2)n1-c1c(Cl)c(Cl)cc2[nH]c(=O)c(=O)[nH]c12` stands “inactive”; under `OCCNCCO`, “inactive”.
As for `O=S(=O)(O)c1ccc(N=Nc2c(O)ccc3cc(S(=O)(=O)O)ccc23)cc1`, the result was inactive.
Same read-out and setting: under `O=C(O)[C@H](O)[C@@H](O)C(=O)O` stands “inactive”.
On the same count and under the same terms, under `c1ccc2ncccc2c1` stands “inactive”.
Turning to `Cn1c(=O)c2[nH]cnc2n(C)c1=O`, the compound was called inactive.
With `OC[C@H]1O[C@@H]2O[C@H]3[C@H](O)[C@@H](O)[C@@H](O[C@H]4[C@H](O)[C@@H](O)[C@@H](O[C@H]5[C@H](O)[C@@H](O)[C@@H](O[C@H]6[C@H](O)[C@@H](O)[C@@H](O[C@H]7[C@H](O)[C@@H](O)[C@@H](O[C@H]1[C@H](O)[C@H]2O)O[C@@H]7CO)O[C@@H]6CO)O[C@@H]5CO)O[C@@H]4CO)O[C@@H]3CO`, the compound was called inactive.
Same read-out and setting: under `CC1(C)C(=O)N(Cl)C(=O)N1Cl` stands “inactive”.
Still for that read-out and setting: under `CCCOc1ccc(S(=O)(=O)N2CCN(CC)CC2)cc1-c1nc2c(CC)n(Cc3ccccn3)nc2c(=O)[nH]1` stands “inactive”; under `O=C1CN(N=Cc2ccc([N+](=O)[O-])o2)C(=O)N1`, “inactive”; under `Cc1ncc([C@@H](CCCCCCc2ccc3c(n2)NCCC3)CC(=O)O)cn1`, “inactive”.
The same measure, in the same setting: under `CCc1cccc(CC)c1N` stands “inactive”.
For the compound `C=CCc1cc(S(=O)(=O)c2ccc(O)c(CC=C)c2)ccc1O`, the result was inactive.
Same read-out and setting: the result for `Cc1nc(-c2ccccn2)ncc1C(=O)Nn1cc(C)c2cc(F)ccc21` reads “inactive”.
`O=C(O)c1cccc(C(=O)O)c1`: the outcome was inactive.
Same read-out and setting: the result for `CC[C@H](C)C(=O)O[C@H]1C[C@H](O)C=C2C=C[C@H](C)[C@H](CC[C@@H](O)C[C@@H](O)CC(=O)O)[C@H]21` reads “inactive”.
`CCCCCCCCCCCCCCCCOS(=O)(=O)O`: the outcome was inactive.
As to `COc1cc(C(C)C)c2c(c1)S(=O)(=O)N(COc1cc(=O)n3cccc(OCCN4CCCCC4)c3n1)C2=O`, the outcome was inactive.
`CCOc1ccc2[nH]cc(C(=O)NCc3ccccc3)c(=O)c2n1`: the call was inactive.
As for `CCCCCOC(C)=O`, the compound was called inactive.
Same read-out and setting: under `NC(=O)NN=Cc1ccc([N+](=O)[O-])o1` stands “inactive”.
With `Cc1nccn1-c1ccc(Sc2cccc(C3(C(N)=O)CCOCC3)c2)cc1`, the result was inactive.
For the compound `CCCCCCCCCC`, the compound was classed as inactive.
In the case of `CCCCCCCCN(C)C`, the call was inactive.
In the case of `CCCCCCCCCCCCCCO`, the compound was called inactive.
Still for that read-out and setting: under `NC(=O)N1c2ccccc2C=Cc2ccccc21` stands “inactive”.
